System: VDR:RXRa (NR concentration 270 nM, RXRa partner concentration 90 nM)
Assay: PBM binding z-score (relative to random genomic background probes); higher = stronger binding; sequences stand for … in GC…GCGATTGACAGCGTAGAATGAAGG
Method: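 Protein-binding microarray (Agilent 4x180K custom design, double-stranded 60-nt probes: 5' GC cap, 34-nt variable region, 24-nt constant primer region; full probe sequence given). Purified or IVT nuclear receptor:RXRα heterodimers (3:1 NR:RXRα, mostly 270:90 nM) or homodimers were incubated for 1 h in PBS with 2% milk and no ligand, then detected with Alexa488 antibodies. Fluorescence from o1-orientation probes (~5 replicates averaged) was converted to z-scores against 500 random hg19 background probes. Variable regions are seed direct-repeat (DR0–DR5) sites, all their single-nucleotide variants and half-site ablations.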

| Sequence | PBM binding z-score |
| --- | --- |
| TCATTTAGGTAATACAGGTGAAAGTCGGCATCTA | 1.18 |
| CAAACTAGGTCAAGGCCAAAGTCGGTTTGTGCCA | 1.84 |
| AGAATGAGGTTATTTAGATCAGGGAATTGCGGTC | 1.88 |
| ATATGTAGGTTATCGGGTCACTCAGTTTGCGCAT | 5 |
| ATATGTAGGTTAGCTGGGCTCATTCAGACTAGGC | -0.0839 |
| ATCTCTAGGTAAAAGTACAGTGAATCCCGAGGAT | -0.148 |
| TCTGCTAGGTCAACGATGGTCAGCTACTCTGCTA | 1.68 |
| TCTTGTAGATCAAGCAGGTTTAGAAAGCCTGAGT | 0.444 |
| ACGATTAGTTGACTTAGGGCAACCGATACGACGC | 0.161 |
| CCGAGTAGGTTATGGGGCATTGAGGCAACGGTGA | 0.258 |
| ACTAGTTGGTCAGCTTAGGTCACACACAATTCGG | 1.82 |
| TTTACAGGGTCAAAGGCCAGAGTACGAATGTCGA | 4.79 |
| CTCGAAAGGTCGTGCTCAAGTGAGTATACCAAAC | 3.13 |
| AGTCAAAGTTCAGGACGATGTAACGTAAAGCACG | 2.56 |
| ATCGAAAGGTCGAAGGTGAGTGTACCCACCCGAA | 3.05 |
| AGAACGAGGGCACGCTGAGTTGCTAGCAGAGTAG | 1.18 |
| AGAACGAGGGCACGCTAAGTTGATAGCAGAGTAG | 1.65 |
| GGAACGAGGGCAAAGTGGATAGCATCTGTCGACG | 1.08 |
| CCTACTGGGCCACGAAAGGTCATTGCTTCAGTGA | 4.23 |
| CCGACTGGGGGAAGGTTACCATAACGCACAGCCA | 0.558 |

| Sequence | PBM binding z-score |
| --- | --- |
| TGTCAAAGTTCAAAGGTAACGTACGTATCCACAC | 5.05 |
| AGTCAAAGTCCAGGACGAGGTAACGTAAAGCACG | -0.202 |
| GCTTACGGGTCAAAGGTTAGAGCATGAATAGAAT | 4.84 |
| CAAACTAGGTCAGGGTCAAAGTCGGTTTGTGCCA | 4.97 |
| ATCGATAGGTCGTGAGGTGAGTATACAGAAAGGC | 1.08 |
| CGTCCAAGGTTAAAGGTCAGTGAAGAGATGACGG | 4.69 |
| ACTCGGAGGACAAAGGTCATAGCTACGCCAGTGA | 4.68 |
| ATGTCTAGGTAAGACTCAGTTCAGTGAAGAACGC | 0.683 |
| TCAGACAGTTGAAGGTAACTCAGGTACGCAGTCG | 1.03 |
| GCTCGGAGGACAAGGTCAGAGCCTTGTCCGTAGA | 1.43 |
| TTACCAAGGTAAAGGTCGTTGATCCCTCTGTAGA | 2.34 |
| GGAACGAGGGCTTTCGAGTTGATAGCATGGCGAT | -0.0757 |
| AGAACGAGGGCAATGAGTTGATATCACGGGTGGC | 5.09 |
| ACCTCTAGGTAACCAAGTTCAGTGAATGCCGAAC | 3.96 |
| GATACAGGGTCAAGGCAAGAGTACGCGTATTGAT | 4.62 |
| TCTTGTAGATCAATAGAGGTTAAGAAGGTGCGCT | 1.91 |
| CGTCCACGGTCAAGGTCAGTGAAAGAGACTCGAA | 1.43 |
| ATCTCTAGGTAAGACTCAATTCAGTGAAGAACGC | 0.199 |
| CCAGACAGGTGAAAGGTAAATCAGTCTGGTACGC | 0.701 |
| AGAATGAGCTTATACGTAGATCAGGGAAGAAAGT | -0.451 |
